Several values for one entry are separate records, joined by “and”; a condition that tells them apart may be missing. Identical values can stand only once. Out of some 5,500 compounds screened, about 2,000 (36%) were called active. Inconclusive results (about 18%) are left out. Cut-off read from the data, not from the text of the source: active = normalized growth mostly below about 0.91 (no sharp cut-off); inconclusive = no clear call, values can overlap the other calls; inactive = mostly above about 0.92. Some of the results follow.
Test: chemical genetic growth profiling, strain panel (AID 1159580);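 note: tested at 20 µM; growth read once vehicle control cultures reached saturation at 30 °C; 1 = growth at the plate median or of vehicle wells; lower values mean less growth of the strain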
Conditions: S. cerevisiae deletion strains, growth OD

Measured: normalized growth

CC(C)[N+](C)(CCOC(=O)C1c2ccccc2Oc2ccccc21)C(C)C
inactive: locus YAL013W, strain DEP1, stronger effect = lower value 1.01 | locus YAL021C, strain ccr4, stronger effect = lower value 1.01 | locus YAL026C, strain drs2, stronger effect = lower value 1.03 | locus YAL030W, strain snc1, stronger effect = lower value 1.02 | locus YAL040C, strain CLN3, stronger effect = lower value 1.01 | locus YBL061C, strain skt5, stronger effect = lower value 0.989 | locus YBR009C, strain hhf1, stronger effect = lower value 0.997 | locus YBR021W, strain FUR4, stronger effect = lower value 1.02 | locus YBR023C, strain chs3, stronger effect = lower value 1.02 | locus YBR171W, strain sec66, stronger effect = lower value 1.01 | locus YBR229C, strain ROT2, stronger effect = lower value 0.997 | locus YBR231C, strain swc5, stronger effect = lower value 1.01 | locus YBR279W, strain paf1, stronger effect = lower value 0.99 | locus YCL011C, strain gbp2, stronger effect = lower value 1.01 | locus YCL016C, strain dcc1, stronger effect = lower value 1.01 | locus YCL029C, strain bik1, stronger effect = lower value 1.01 | locus YCL061C, strain MRC1 (second series), stronger effect = lower value 1.01 | locus YCL069W, strain vba3, stronger effect = lower value 0.993 | locus YCR088W, strain abp1, stronger effect = lower value 1.01 | locus YDL005C, strain med2, stronger effect = lower value 1.02 | locus YDL035C, strain GPR1, stronger effect = lower value 1.01 | locus YDL040C, strain nat1, stronger effect = lower value 0.996 | locus YDL074C, strain BRE1, stronger effect = lower value 1.02 | locus YDL101C, strain DUN1, stronger effect = lower value 1 | locus YDL134C, strain PPH21, stronger effect = lower value 1 | locus YDL185W, strain tfp1, stronger effect = lower value 1 | locus YDL192W, strain arf1, stronger effect = lower value 1.01 | locus YDR001C, strain nth1, stronger effect = lower value 0.996 | locus YDR069C, strain doa4, stronger effect = lower value 1 | locus YDR101C, strain arx1, stronger effect = lower value 0.997 | locus YDR137W, strain rgp1, stronger effect = lower value 1.01 | locus YDR150W, strain NUM1, stronger effect = lower value 1.01 and 1 | locus YDR159W, strain sac3, stronger effect = lower value 0.987 | locus YDR162C, strain NBP2, stronger effect = lower value 1.02 | locus YDR195W, strain ref2 0.976 | locus YDR297W, strain sur2, stronger effect = lower value 0.999 | locus YDR318W, strain mcm21, stronger effect = lower value 1.01 | locus YDR334W, strain swr1, stronger effect = lower value 1 | locus YDR335W, strain msn5, stronger effect = lower value 1.01 | locus YDR363W, strain ESC2, stronger effect = lower value 1.05 | locus YDR388W, stronger effect = lower value 1.01 | locus YDR392W, strain spt3, stronger effect = lower value 0.98 | locus YDR502C, strain sam2, stronger effect = lower value 1 | locus YEL003W, strain gim4, stronger effect = lower value 1 | locus YEL037C, strain rad23, stronger effect = lower value 0.995 | locus YEL061C, strain CIN8 (second series), stronger effect = lower value 0.995 | locus YEL061C, strain CIN8, stronger effect = lower value 1.01 | locus YER002W, strain NOP16, stronger effect = lower value 1.02 | locus YER015W, strain faa2, stronger effect = lower value 1.01 | locus YER016W, strain bim1, stronger effect = lower value 1.01 | locus YER110C, stronger effect = lower value 1 | locus YER111C, strain swi4, stronger effect = lower value 0.993 | locus YER155C, strain BEM2 (second series), stronger effect = lower value 0.955 | locus YER155C, strain BEM2, stronger effect = lower value 1.01 | locus YER167W, strain BCK2, stronger effect = lower value 1.01 | locus YFR010W, strain ubp6, stronger effect = lower value 0.994 | locus YGL078C, strain dbp3, stronger effect = lower value 1.01 | locus YGL086W, strain mad1, stronger effect = lower value 0.998 | locus YGL167C, strain pmr1, stronger effect = lower value 0.997 | locus YGL173C, strain kem1, stronger effect = lower value 1 | locus YGL227W, strain vid30, stronger effect = lower value 1.02 | locus YGL240W, strain doc1, stronger effect = lower value 0.983 | locus YGL248W, strain PDE1, stronger effect = lower value 0.997 | locus YGL253W, strain hxk2, stronger effect = lower value 1.02 | locus YGR078C, strain PAC10, stronger effect = lower value 1 and 1.01 | locus YGR135W, strain pre9, stronger effect = lower value 1.01 | locus YGR229C, strain SMI1, stronger effect = lower value 1.02 | locus YGR252W, strain gcn5, stronger effect = lower value 0.956 | locus YHR013C, strain ard1, stronger effect = lower value 1.04 | locus YHR027C, strain rpn1, stronger effect = lower value 1.01 | locus YHR030C, strain SLT2, stronger effect = lower value 1 and 1.05 | locus YHR079C, strain IRE1 (second series), stronger effect = lower value 1.01 | locus YHR079C, strain IRE1, stronger effect = lower value 1.05 | locus YHR094C, strain hxt1, stronger effect = lower value 1 | locus YHR129C, strain ARP1, stronger effect = lower value 1 | locus YHR142W, strain chs7, stronger effect = lower value 0.994 | locus YHR200W, strain rpn10, stronger effect = lower value 1.01 | locus YIL066C, strain RNR3, stronger effect = lower value 1.01 | locus YIL073C, strain SPO22, stronger effect = lower value 1.03 | locus YIL125W, strain kgd1, stronger effect = lower value 1.01 | locus YIR030C, strain dcg1, stronger effect = lower value 1.01 | locus YJL092W, strain hpr5, stronger effect = lower value 1 | locus YJL095W, strain BCK1 (second series), stronger effect = lower value 1.01 | locus YJL095W, strain BCK1, stronger effect = lower value 0.996 and 1.01 | locus YJL115W, strain asf1, stronger effect = lower value 1 | locus YJL129C, strain trk1, stronger effect = lower value 1.01 | locus YJL134W, strain LCB3, stronger effect = lower value 1.01 | locus YJL154C, strain vps35, stronger effect = lower value 1.01 | locus YJL164C, strain tpk1, stronger effect = lower value 0.995 | locus YJL166W, strain qcr8, stronger effect = lower value 0.98 | locus YJL168C, strain set2, stronger effect = lower value 1 | locus YJL187C, strain SWE1 (second series), stronger effect = lower value 1 | locus YJR043C, strain POL32, stronger effect = lower value 1 | locus YJR066W, strain TOR1, stronger effect = lower value 0.985

Reference: PubChem BioAssay AID1159580 (chemical genetic matrix, 2015)
